According to the supplement of paper PMC10981050:
Values joined by “and” are separate entries in the source; they are usually repeats but may differ in a detail not shown here. Identical values can stand only once. Counter-ions that a name gives are not always drawn.

How the values were obtained:
Assay in all cases: cell viability relative to vehicle control; higher = less cytotoxic
Details in all cases: 10 µM
[1] = test system: K562
Procedure, shortened: (§1)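 CRISPR-edited SRSF2 P95 mutant and isogenic wild-type clones of four leukaemia lines were screened against Selleck bioactive, kinase and epigenetic probe libraries, with identity-inconsistent compounds removed. Compounds were acoustically dispensed into 384-well plates at a single 10 µM dose, with 2000 cells in 50 µL medium per well. After 48 h, supernatant was removed and CellTiter-Glo luminescence was read. Viability was expressed as percent of the on-plate DMSO vehicle control, analysed in Genedata Screener.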

[2] = test system: MARIMO
Procedure, shortened: as §1

[3] = test system: MOLM14
Procedure, shortened: as §1

[4] = test system: OCI-AML2
Procedure, shortened: as §1

Row | Compound | cell viability ([1]; SRSF2 genotype: SRSF2 P95H/wt) | cell viability ([1]; SRSF2 genotype: SRSF2 wt/wt) | cell viability ([2]; SRSF2 genotype: SRSF2 P95H/wt) | cell viability ([2]; SRSF2 genotype: SRSF2 wt/wt) | cell viability ([3]; SRSF2 genotype: SRSF2 P95H/wt) | cell viability ([3]; SRSF2 genotype: SRSF2 wt/wt) | cell viability ([4]; SRSF2 genotype: P95H/wt) | cell viability ([4]; SRSF2 genotype: wt/wt)
1 | c1cc2c(c3c1C[C@H]1c4cc5c(cc4CCN1C3)OCO5)OCO2 [Stylopine hydrochloride] | 90.4% and 91.9% | 91.4% | 97.7% | 96.3% | 88% | 94% | 92.8% | 97.5%
2 | CC(C(=O)O)c1cccc(Oc2ccccc2)c1 (centres undefined) [Fenoprofen calcium hydrate] | 95.1% and 104% | 99.4% | 103% | 101% | 95.1% | 102% | 106% | 103%
3 | C/C(=C(/CCOC(=O)c1ccccc1)SC(=O)c1ccccc1)N(C=O)Cc1cnc(C)nc1N [Dibenzoyl Thiamine] | 103% | 107% | 96.5% | 94% | 90.8% | 102% | 99.1% | 109%
4 | CC(=O)O[C@]1(C(C)=O)CC[C@H]2[C@@H]3C[C@H](C)C4=CC(=O)C=C[C@]4(C)[C@@]3(F)[C@@H](O)C[C@@]21C [Fluorometholone Acetate] | 93.4% and 95.3% | 85.4% | 96.4% | 105% | 97.6% | 93.5% | 99.5% | 113%
5 | C#CCN[C@@H]1CCc2ccccc21 [Rasagiline mesylate] | 98% and 105% | 101% | 105% | 106% | 99.4% | 104% | 108% | 107%
6 | N[C@@H](Cc1c[nH]c2ccc(O)cc12)C(=O)O [5-hydroxytryptophan (5-HTP)] | 106% and 102% | 94.2% | 99.8% | 103% | 93.3% | 99.1% | 94.5% | 104%
7 | Cc1ccccc1C(=O)Nc1ccc(C(=O)N2CCCC(O)c3cc(Cl)ccc32)c(C)c1 (centres undefined) | 89.3% and 84.8% | 85.7% | 80.7% | 99.9% | 84.2% | 91.7% | 91.6% | 83%
8 | CC(C)C[C@H](NP(=O)(O)O[C@@H]1O[C@@H](C)[C@H](O)[C@@H](O)[C@H]1O)C(=O)N[C@@H](Cc1c[nH]c2ccccc12)C(=O)O [Phosphoramidon Disodium Salt] | 104% and 101% | 92.3% | 101% | 106% | 95.5% | 104% | 98.6% | 96.9%
9 | COc1cccc(C(N)=O)c1 [3-Methoxybenzamide] | 106% and 99.6% | 111% | 104% | 102% | 103% | 107% | 101% | 115%
10 | C[C@@H](O)[C@H]1C(=O)N2C(C(=O)O)=C([C@H]3CCCO3)S[C@H]12 [Faropenem Sodium] | 89.8% and 77.8% | 82% | 88.3% | 94.3% | 88.3% | 90.3% | 87.1% | 97.4%
11 | c1ccc(NCc2ccc(CNc3ccccn3)cc2)nc1 | 91.8% and 94.5% | 85% | 89% | 91.9% | 87.2% | 92.9% | 78.6% | 84.2%
12 | COC(=O)C1=C(C#N)NC(C)=C(C(=O)OC(C)C)C1c1cccc([N+](=O)[O-])c1 (centres undefined) [Nilvadipine (ARC029)] | 81.2% and 85.3% | 80.7% | 76% | 79.7% | 80.9% | 84.7% | 103% | 97.2%
13 | O=C(C=CC=Cc1ccccc1)CCc1ccccc1 [Alnustone] | 105% and 100% | 91.8% | 92% | 87.5% | 88.1% | 87.4% | 76.6% | 95.6%
14 | Nc1c(CC(=O)O)cccc1C(=O)c1ccccc1 [Amfenac Sodium (monohydrate)] | 103% and 98.3% | 93.7% | 94.7% | 101% | 91.5% | 95.9% | 88.5% | 99.8%
15 | C#CC[C@H](c1nc2cc(Cl)ccc2c(=O)n1Nc1ccccc1)N(CCCN)C(=O)c1cccc(Cl)c1F | 0.47% and 0.44% | 0.4% | 0.46% | 0.55% | 0.39% | 0.42% | 0.41% | 0.45%
16 | CC(C)C1=CC2=CC[C@@H]3[C@](C)(CCC[C@@]3(C)C(=O)O)[C@H]2CC1 [Abietic Acid] | 113% and 104% | 98.8% | 105% | 115% | 99.5% | 105% | 90.9% | 95.5%
17 | OC(c1ccccc1)(c1ccccc1)C12CC[N+](CCOCc3ccccc3)(CC1)CC2 [Umeclidinium bromide] | 81.8% and 94.9% | 89.5% | 76.2% | 90.9% | 86.5% | 81.6% | 75.6% | 85.1%
18 | O=C(/C=C/c1ccc(O[C@@H]2O[C@H](CO)[C@@H](O)[C@H](O)[C@H]2O)cc1)c1ccc(O)cc1O [Isoliquiritin] | 96.8% and 98% | 105% | 103% | 97.6% | 69.7% | 87.6% | 111% | 107%
19 | CN(C)c1cc(NC(=O)CNC(C)(C)C)c(O)c2c1CC1CC3C(N(C)C)C(=O)C(C(N)=O)=C(O)C3(O)C(=O)C1=C2O (centres undefined) [Tigecycline] | 94.1% | 97.6% | 94.9% | 97.2% | 99.2% | 96.9% | 106% | 95.7%

Row | Compound | cell viability ([1]; SRSF2 genotype: SRSF2 P95H/wt) | cell viability ([1]; SRSF2 genotype: SRSF2 wt/wt) | cell viability ([2]; SRSF2 genotype: SRSF2 P95H/wt) | cell viability ([2]; SRSF2 genotype: SRSF2 wt/wt) | cell viability ([3]; SRSF2 genotype: SRSF2 P95H/wt) | cell viability ([3]; SRSF2 genotype: SRSF2 wt/wt) | cell viability ([4]; SRSF2 genotype: P95H/wt) | cell viability ([4]; SRSF2 genotype: wt/wt)
20 | COc1cc(/C=C/C(=O)CC(=O)/C=C/c2ccc(O)c(OC)c2)ccc1O [Curcumin] | 90.9% and 87% | 91.9% | 87.3% | 75.7% | 47.8% | 59.1% | 60.6% | 69.3%
21 | CC(C)OC(=O)CCC/C=C\C[C@@H]1[C@@H](CC[C@@H](O)CCc2ccccc2)[C@H](O)C[C@@H]1O [Latanoprost] | 93% and 96.4% | 90.1% | 89.6% | 92.5% | 88% | 103% | 97.8% | 98.3%
22 | CCCCCCCC/C=C\CCCCCCCCCCCC(=O)O [Erucic acid] | 99.7% and 96.1% | 103% | 101% | 107% | 104% | 107% | 100% | 110%
23 | COC(=O)C1(C)CCC2(C(=O)O)CCC3(C)C(=CCC4C5(C)CC(O)C(O)C(C)(CO)C5CCC43C)C2C1 (centres undefined) [Phytolaccagenin] | 108% | 113% | 111% | 103% | 111% | 111% | 105% | 98.5%
24 | Cc1c(CN2CCN(C(=O)[C@H](C)O)CC2)sc2c(N3CCOCC3)nc(-c3cnc(N)nc3)nc12 [Apitolisib (GDC-0980, RG7422)] | 43.1% and 43.8% | 38.9% | 39.7% | 33.8% | 21.7% | 21.6% | 5.46% | 14.5%
25 | Cc1ncc(-c2ccnc(Nc3ccc(S(C)(=O)=O)cc3)n2)n1C(C)C | 45.1% and 45.5% | 32.4% | 10.9% | 5.22% | 1.23% | 0.38% | 0.94% | 15.2%
26 | O=C(/C=C/C=C/c1ccc2c(c1)OCO2)N1CCCCC1 [Piperine (1-Piperoylpiperidine)] | 105% and 94.8% | 89.7% | 92.7% | 100% | 106% | 100% | 85.6% | 97.3%
27 | COc1cc(C(=O)OCCCCNC(=N)N)cc(OC)c1O [Leonurine] | 105% and 99% | 95.2% | 98.4% | 112% | 95.2% | 104% | 94.4% | 107%
28 | COC(=O)C1=C(C)NC(C)=C(C(=O)OCCN2CCN(C(c3ccccc3)c3ccccc3)CC2)C1c1cccc([N+](=O)[O-])c1 (centres undefined) [Manidipine (Manyper)] | 75.7% and 63.9% | 53.3% | 60.2% | 58.5% | 73.9% | 64.2% | 29.8% | 41%
29 | Cc1cc(C)nc(NS(=O)(=O)c2ccc(N)cc2)n1 [Sulfamethazine Sodium Salt] | 105% and 99.9% | 102% | 106% | 106% | 100% | 106% | 88.5% | 113%
30 | C#Cc1cccc(Nc2ncnc3cc(OCCOC)c(OCCO)cc23)c1 [OSI-420 (Desmethyl Erlotinib)] | 43.5% and 54.3% | 44.4% | 53.9% | 49.5% | 32.1% | 29.9% | 30.6% | 37.5%
31 | CO/N=C(\C(=O)N[C@@H]1C(=O)N2C(C(=O)O)=CCS[C@H]12)c1csc(N)n1 [Ceftizoxime] | 99.2% and 101% | 110% | 96.1% | 98.9% | 104% | 103% | 111% | 98.5%
32 | CCOC(=O)c1c2c3c(cccc3[nH]c1=O)C(=O)c1ccccc1-2 | 95.8% and 97.2% | 90.7% | 84% | 96.1% | 90.7% | 95.8% | 92.4% | 101%
33 | C[C@H](CC[C@@H](O[C@@H]1O[C@H](CO[C@@H]2O[C@H](CO)[C@@H](O)[C@H](O)[C@H]2O)[C@@H](O)[C@H](O)[C@H]1O[C@@H]1O[C@H](CO)[C@@H](O)[C@H](O)[C@H]1O)C(C)(C)O)[C@H]1CC[C@@]2(C)[C@@H]3CC=C4[C@@H](CC[C@H](O[C@@H]5O[C@H](CO[C@@H]6O[C@H](CO)[C@@H](O)[C@H](O)[C@H]6O)[C@@H](O)[C@H](O)[C@H]5O)C4(C)C)[C@]3(C)[C@H](O)C[C@]12C [Mogroside V] | 94.9% and 96.3% | 101% | 92.7% | 104% | 104% | 104% | 103% | 97.7%
34 | O=C1CC[C@@H](C(=O)N2CSC[C@H]2C(=O)O)N1 [Pidotimod] | 99.7% and 104% | 101% | 104% | 99.1% | 104% | 104% | 114% | 104%
35 | C[C@@H]1O[C@@H](O[C@H]2[C@H](Oc3cc(O)c(C(=O)CCc4ccc(O)cc4)c(O)c3)O[C@H](CO)[C@@H](O)[C@@H]2O)[C@H](O)[C@H](O)[C@H]1O [Naringin Dihydrochalcone (Naringin DC)] | 99.7% and 107% | 94.5% | 102% | 105% | 98.4% | 104% | 96.8% | 111%
36 | O=C(O)c1cc(=O)cc(C(=O)O)o1 [Chelidonic acid] | 105% | 113% | 110% | 106% | 101% | 107% | 110% | 105%
37 | Cc1c(-c2ccc(O)cc2)n(Cc2ccc(OCCN3CCCCCC3)cc2)c2ccc(O)cc12 [Bazedoxifene HCl] | 1.11% and 0.75% | 0.96% | 17.3% | 27.5% | 0.32% | 0.46% | 0.41% | 0.44%
38 | O=c1ccn(C2OC(CO)C(O)C2O)c(=O)[nH]1 (centres undefined) | 90.3% and 93.8% | 99.6% | 99.2% | 97.5% | 100% | 100% | 100% | 95.4%
